These results are taken from PubChem BioAssay (Tox21).

Records with an inconclusive call do not appear. Values without a mark were called inactive. Activity calls are given as the source filed them. Calls follow the shape of the dose curve; as a rule, active = well fitted activation curve with a large enough effect in the signal ratio in the repeat runs (not every such curve was filed as active); inconclusive = weak or mixed curves; inactive = flat fitted curve, though single readings scatter; the % refers to the signal ratio.
% is scaled to controls: 0 for no effect and ±100 for the full control effect.

This test in a line: qHTS assay to identify small molecule agonists of H2AX (AID 1224845). To be noted: CHO-K1 phospho-H2AX Ser139 HTRF, 3 h; series mostly up to 154 µM; activation (H2AX phosphorylation): at the top concentration. From the text:
National Center for Advancing Translational Sciences [NCATS]
NIH Chemical Genomics Center [NCGC]
U.S. Environmental Protection Agency [EPA]
National Institutes of Environmental Health Sciences [NIEHS]
National Toxicology Program [NTP]
U.S. Food and Drug Administration [FDA]
HTRF phospho-H2AX (Ser139) assay (Cisbio Bioassays, US) enables the quantitative detection of the histone variant H2AX when phosphorylated on serine 139. When double-stranded DNA breaks, either by ionizing radiation or endogenous physiological processes, H2AX becomes phosphorylated at Ser139. This phospho-Ser139 serves as a sensitive biomarker for the detection of such breaks, localizing the site of DNA repair. So, HTRF phospho-H2AX Ser139 is a pertinent assay to study genome stability, the cell cycle, DNA repair, and it serves as a biomarker for cancer, and to understand aging. Wild type CHO-K1 cells were used to identify the inducers of Phospho-H2AX Ser 139 from the Tox21 10K compound collections.
Tox21 Assay Protocol Summary:
The CHO-K1 cells suspended in culture medium containing 10% FBS were dispensed at 1000 cells/ 3 ul/well in 1536-well white wall/solid bottom plates (Greiner Bio-One North America, NC) using a Multidrop Combi (Thermo Fisher Scientific Inc., Waltham, MA). After the assay plates were incubated at 37C overnight, 23 nl of compounds at 15 concentrations (from 5-48 columns) or positive control (from 1 to 4 columns) were transferred to the assay plates using a Pintool station (Wako, San Diego, CA) into each well resulting in a final DMSO concentration of 0.76%. After 3hr incubation at 37C, 1 uL/well Supplemented Lysis buffer (diluted 100 fold blocking reagent in lysis buffer) (HTRF Phospho-H2A.X (S139) Assay kit from Cisbio US Inc., Bedford, MA) was added using a Flying Reagent Dispenser (FRD) (Aurora Discovery, CA). After 10sec spin at 1000 rpm in a plate centrifuge, the assay plates were incubated at room temperature for 30 min. Then followed by the addition of 1 uL/well detection buffer (containing a mixture of two antibodies, one labeled with cryptate, Anti pH2AX (S139)-K and another labeled with d2, Anti H2AX-d2) using FRD. After incubation at room temperature for 24 hr, the time resolved fluorescence at excitation 320 nm and emissions at 665 nm and 620 nm was measured using an Envision plate reader (PerkinElmer, Waltham, MA).
On the technique in general: In qHTS, concentration-response curves come from the screen itself.
As for `Cc1ccc2c(C)cccc2c1`, the “activation (H2AX phosphorylation)” value was 1.16%. The same measure, in the same setting: the result for `CC1(C)CC(=O)CC(C)(C)N1[O]` reads 0.0706%.

In the case of `CC[N+]1(CCOC(=O)C(O)(c2ccccc2)c2ccccc2)CCCCC1`, the “activation (H2AX phosphorylation)” value is 0.683% [at 70.9 µM]. Same read-out and setting: the result for `C#CC(O)(C=CCl)CC` (stereo not given) reads -1.86% [at 70.9 µM]. As to `Nc1cccc2ccccc12`, the Potency result was “inactive”. Turning to `C=C(Cl)Cl`, the “activation (H2AX phosphorylation)” value was 1.04%.

Turning to `CC(C)[C@@H](C(=O)O[C@@H](C#N)c1cccc(Oc2ccccc2)c1)c1ccc(Cl)cc1`, the Potency result was “inactive”. For the compound `C[N+]1(CCF)[C@@H]2CC[C@H]1CC(OC(=O)C(O)(c1ccccc1)c1ccccc1)C2` (stereo not given in full), the “activation (H2AX phosphorylation)” value is -1.61% [at 70.9 µM].

For the compound `O=C(Cl)OCCOCCOC(=O)Cl`, the “activation (H2AX phosphorylation)” value was 0.0398%. Still for that read-out and setting: the result for `Cc1nc(N(C)C)nc(OC(=O)N(C)C)c1C` reads -1.93%; that for `C=CCc1ccccc1O`, -1.6%; that for `CCCC[N+](CCCC)(CCCC)CCCC`, -0.999%. On to `CC(C)(C#N)C(C)(C)C#N`, for which the “activation (H2AX phosphorylation)” value is 0.583%.

Consider `O=C(O)C(O)C(O)C(=O)O` (stereo not given), for which the “activation (H2AX phosphorylation)” value is -2.93%. Same read-out and setting: the result for `CC(C)(C)NCC(O)c1cc(Cl)c(N)c(C(F)(F)F)c1` (stereo not given) reads 0.167% [at 70.9 µM]. `Nc1cc(Cl)cc(C(=O)O)c1Cl`: the Potency entry is “inactive”. With `C[C@H]1O[C@H](OC2[C@@H](O)[C@@H](O)C(O)[C@H](O)[C@H]2O)[C@@H](N)C[C@@H]1N=C(N)C(=O)O` (stereo not given in full), the “activation (H2AX phosphorylation)” value is -0.396%. Take `C1CS1`: the “activation (H2AX phosphorylation)” value was -1.28%. Turning to `CCC1(CC)C(=O)NC(=O)NC1=O`, the “activation (H2AX phosphorylation)” value is 2.34% [at 70.9 µM].

In the case of `O=C(Cc1ccccc1)OCCc1ccccc1`, the “activation (H2AX phosphorylation)” value was 1.19%. As for `CCCSP(=S)(OCC)Oc1ccc(SC)cc1` (stereo not given), the “activation (H2AX phosphorylation)” value was -0.0214%. On the same count and under the same terms, the result for `C[N+](C)(C)CCOC(=O)C(O)(c1ccccc1)c1ccccc1` reads 0.719% [at 70.9 µM]. `O=C(O)CCCOc1ccc(Cl)cc1Cl`: the Potency result is “inactive”.

Take `CCCC[P+](CC)(CCCC)CCCC` (tested in a mixture with another compound): the “activation (H2AX phosphorylation)” value was -2.18%.

As to `COc1ccccc1N1CCNCC1`, the “activation (H2AX phosphorylation)” value was -1.25% [at 70.9 µM]. Still for that read-out and setting: the result for `CN(C)N` reads -0.535%; that for `N#CC(C#N)=C(C#N)C#N`, -0.0808%. Take `CC1(C)[C@H](C(=O)O[C@H](C#N)c2cccc(Oc3ccccc3)c2)[C@@H]1C=C(Br)Br`: the Potency result is “inactive”.

`CC(Cc1ccccc1)NCc1ccccc1Cl` (stereo not given): the “activation (H2AX phosphorylation)” value was -0.0539% [at 70.9 µM]. Still for that read-out and setting: the result for `CC(C)(C)OOC(C)(C)CCC(C)(C)OOC(C)(C)C` reads 1.91%. On the same count and under the same terms, the result for `CCCCOC(=O)CCC(=O)OCCCC` reads -0.409%. Same read-out and setting: the result for `C=CCOC(=O)C(C)(C)OC(=O)c1cc(-n2c(=O)cc(C(F)(F)F)n(C)c2=O)ccc1Cl` reads -0.954%.

`COc1cc(C[C@@H](C)N)c(OC)cc1Br`: the “activation (H2AX phosphorylation)” value was 0.0844%. On the same count and under the same terms, under `CCNC(=O)NC(=O)/C(C#N)=N/OC` stands -0.428%; under `CC(C)c1ccc(NC(=O)N(C)C)cc1`, -2.04%. The same measure, in the same setting: the result for `O=C(N/N=C/c1ccc([N+](=O)[O-])o1)c1cc([N+](=O)[O-])cc([N+](=O)[O-])c1O` reads 0.1% [at 70.9 µM]. In the case of `CCOP(=S)(OCC)SCSc1cc(Cl)ccc1Cl`, the “activation (H2AX phosphorylation)” value is 0.392%. Same read-out and setting: the result for `Oc1cccc(Cl)c1` reads -1.25%; that for `COC(=O)Cc1ccccc1`, -3.42%; that for `CCOC(=O)c1cncn1C(C)c1ccccc1` (stereo not given), -2.6% [at 70.9 µM].
